# Assay results taken from PubChem BioAssay (NCATS).
# Results filed as inconclusive are left out. Active and inactive are the calls of the source. The call rests on the fitted dose curve; in most records, active means well fitted inhibition curve with a large enough effect; inconclusive means small, poorly fitted or top-dose-only effect; inactive means flat fitted curve, though single readings scatter.
# Molecular target: Aldehyde dehydrogenase, mitochondrial (Homo sapiens) (UniProt P05091)
# Assay: qHTS for Inhibitors of the Aldehyde Dehydrogenase Family (ALDH2) Primary screen (AID 2061308);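 further: plate controls were vehicle for no effect and reference inhibitor for full effect; nearly all actives have a fitted effect of over 55% in size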
# Conditions: ALDH2 enzyme inhibition qHTS, 1536-well; series mostly up to 56 µM; activity change, negative = inhibition: at the top concentration
Structure (SMILES),"activity change, negative = inhibition",Potency
N#CC1=C(NC=NCc2ccccc2)Oc2ccc3ccccc3c2C1c1ccccc1 (configuration not stated),-9.87% (inactive),
CCC1(CC)CCN(C(=O)CC(c2ccc3c(c2)OCO3)c2c(O)cc(OC)cc2OC)C1 (configuration not stated),1.63% (inactive),
CNc1oc(-c2ccc(Cl)c(Cl)c2)nc1C#N,7.28% (inactive),
N#Cc1nc(Nc2cc(F)cc(F)c2)nc(NC2CCCC2)n1,12.6% (inactive),
Cc1nc(NCCO)c2nc(-c3ccccc3)n(CCN(C)C)c2n1,9.39% (inactive),
Cc1cccc(Cn2ncc3c4sc(C)cc4n(C)c3c2=O)c1,10.9% (inactive),
COc1ccc(N2C[C@]34C=C[C@H](O3)C(C(=O)O)C4C2=O)cc1OC (some centres not stated),-1.4% (inactive),
N#Cc1nc(Nc2ccc(-c3ccccc3)cc2)nc(NC2CCCC2)n1,-2.95% (inactive),
O=C(c1ccccc1O)N(Cc1ccccc1)Cc1ccccc1,8.29% (inactive),
Nc1ccc(Cl)cc1C(=O)c1ccc[nH]1,-7.09% (inactive),
CC(=O)O[C@@H]1C=C2[C@H](CC[C@@]3(C)[C@@]2(O)CC[C@H]2Cc4c([nH]c5ccccc45)[C@@]23C)O[C@@H]1C(C)(C)O,-13.8% [at 28 µM] (inactive),
Cc1ccc(S(=O)(=O)Nc2cnccc2C(=O)Nc2nc(-c3ccccc3)cs2)cc1,,inactive
Cc1nc(NC2CCCCC2)c2nc(-c3ccccc3)n(CC3CCN(C)CC3)c2n1,5.6% (inactive),
Cc1cccc(C)c1SC1=NS(=O)(=O)c2ccccc21,,inactive
COc1ccc(C(=O)Oc2ccc(-c3nc4ccccc4[nH]3)cc2)cc1OC,7.86% (inactive),
COC(=O)C1CCc2sc(NC(=O)Cc3ccccc3)c(C(=O)Nc3ccc(Cl)cc3)c21 (configuration not stated),8.6% (inactive),
CCN(Cc1ccccc1)c1ccc(Br)cn1,-1.98% (inactive),
